Screening results as filed in PubChem.
EWS-Fli block: blocks EWS/Fli oncoprotein-driven transcription | AID 651661 | A673 NR0B1-luciferase reporter, viability-normalised | actives 0.67% (n = 350,000) | inhibition, % at 12.6 µM;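 active means mean inhibition of at least 50% after viability correction, with every replicate also passing that limit; inconclusive means mean reaches 50% but only one of two replicates passes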;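 further: firefly luciferase signal divided by Alamar Blue viability fluorescence both relative to DMSO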
SIRT5 inh: blocks human SIRT5 desuccinylation of peptide; Q9NXA8; Purified SirT5, succinyl-peptide AMC, trypsin-coupled fluorescence; inhibition, % at 15 µM; actives 1.1% (n = 330,000); in the data active means inhibition above about 15%; inconclusive means no clear call, values can overlap the other calls
Target sequence (Q9NXA8 whole entry, looked up): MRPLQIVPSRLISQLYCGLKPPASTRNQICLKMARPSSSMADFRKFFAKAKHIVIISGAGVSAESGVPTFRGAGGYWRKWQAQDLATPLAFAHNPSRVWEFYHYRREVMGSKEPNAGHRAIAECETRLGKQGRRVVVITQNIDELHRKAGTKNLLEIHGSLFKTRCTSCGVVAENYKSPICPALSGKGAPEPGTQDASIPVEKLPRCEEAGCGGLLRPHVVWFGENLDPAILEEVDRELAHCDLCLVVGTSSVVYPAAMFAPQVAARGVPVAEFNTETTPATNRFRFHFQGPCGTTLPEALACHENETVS
PGC1a acetyl inh: modulators of PGC1a acetylation | actives 0.17% (n = 350,000) | U2OS PGC1a acetylation, AlphaScreen anti-acetyl-lysine; with virally co-expressed GCN5 acetyltransferase | inhibition, % at 15.6 µM;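 active means every replicate shows inhibition of at least 40%; inconclusive means mean inhibition at least 40% but some replicate below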;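 further: 0% = neutral control wells and 100% = positive control wells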
rRNA inh HTS: inhibits bacterial ribosomal RNA function over humanized ribosomes. E. coli WT GFP vs humanized-ribosome RFP mutants, fluorescence, 24 h; stronger effect = lower value; DMSO median 0, no signal -100. GFP signal change (wild-type ribosome), % (no concentration beside the values). actives 1.6% (n = 350,000);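 active means significant combined selectivity score with lowered wild-type GFP, culture density cut under 30%, mutant RFP and density less affected; inactive means any of these conditions unmet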
LGR2 antag: blocks bursicon-induced cAMP signaling via Drosophila LGR2; HEK293 LGR2, CRE-luciferase, bursicon-stimulated, 4 h; inhibition, % at 9.99 µM; actives 0.35% (n = 380,000); AID 720647;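 active means drop in luminescence signal, shown as inhibition above about 50% in the replicate tests, limit read from the data, passing the limit was not always enough; inconclusive means probably only some replicates passing the limit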;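 further: agonist challenge used bursicon conditioned medium at about half maximal strength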
PAX8 reporter: lowers PAX8-driven luciferase in RMG-I cells. inhibition, % at 12.6 µM. actives 1.2% (n = 360,000). RMG-I TPO-luciferase reporter, SteadyGlo, 24 h;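 active means mean replicate inhibition at least 60% with every replicate also reaching 60%; inconclusive means only one of the two criteria is met; inactive means mean below 60% and not all replicates reaching 60%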;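 further: luciferase light reporting Pax8 driven TPO promoter activity; plate controls were median of neutral control wells for no effect and mitoxantrone controls for full effect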
The depositor's hits bear a star; ? = inconclusive; / = no result given. In the library only some 3.4% were active in any assay of this set; here they are far more common.

SMILES	EWS-Fli block	SIRT5 inh	PGC1a acetyl inh	rRNA inh HTS	LGR2 antag	PAX8 reporter
CCN(CC)C1Oc2cc3c(cc2C(c2cc(OC)c(OC)c(OC)c2)C1C)OCO3 (centres undefined)	64*	/	4	-4	-34	?
Cc1ccc(S(=O)(=O)N[C@@H]2CC[C@H](CCNC(=O)C3CCC3)O[C@@H]2CO)cc1	12	-4	0	-2	-4	-9
CCC(=O)Nc1ccc2c(c1)C(=O)N(C)C[C@@H](OC)[C@@H](C)CN(CC1CCOCC1)[C@@H](C)CO2	-2	/	0	0	-11	-16
COc1cc(OC)c2c(-c3cccc(-c4ccc(C#N)cc4)c3)cc(=O)oc2c1	56*	-3	-4	9	4	-25
COc1ccc(OC)c(/C=C/C(=O)Oc2ccc(C(C)=O)cc2)c1	-3	-8	/	-24*	11	-1
C[C@@H]1CN([C@@H](C)CO)S(=O)(=O)c2ccc(C3=CCCCC3)cc2O[C@H]1CN(C)S(=O)(=O)c1ccc(F)cc1	32	26*	-27	3	16	/
Cc1cccc(N=Nc2ccc(O)c3ncccc23)c1	/	/	/	/	17	52
CCOC(=O)c1ccc(NC(=O)O[C@H]2[C@H](OC(=O)Nc3ccccc3)[C@@H](OC(=O)Nc3ccccc3)[C@@H](OC)O[C@@H]2CO)cc1	-13	20*	/	/	/	82*
COc1cccc(S(=O)(=O)N2CC3(CN(C(=O)Nc4ccc(F)cc4)[C@@H](CO)c4[nH]c5cc(OC)ccc5c43)C2)c1	9	/	5	-1	4	/
C[C@@H](NC(=O)C[C@@H]1CC[C@H]2[C@@H](COC[C@@H](O)CN2Cc2cc(F)ccc2F)O1)c1ccccc1	1	7	-3	-1	-2	12
COc1ccc(S(=O)(=O)Nc2ccc3c(c2)n(C)c(=O)n3C)cc1OC	/	0	-1	16	-15	1
CCC(=O)c1cc2c(C)cc(=O)oc2c(C)c1OC(=O)C(C)C	1	/	/	5	4	72*
CN(C)CC#Cc1ccc([C@H]2[C@@H](CO)N3CCCCN(C(=O)C4CC4)C[C@H]23)cc1	0	/	7	/	/	-17
CC12CC(c3ccccc3O1)C(/C(N)=N/NC(=O)c1ccc(F)cc1)C(=O)N2 (centres undefined)	3	16*	/	/	/	-57
COc1cccc(/C=C2\Oc3ccc(O)cc3C2=O)c1O	-4	0	-2	-2	66*	-28
COC(=O)c1cc2oc3ccccc3c2n1CC(=O)N1CCCc2ccccc21	/	/	/	/	/	13
C[C@@H]1CN([C@@H](C)CO)C(=O)c2cc(C#C[C@@H](C)O)cnc2O[C@H]1CN(C)Cc1ccc(-c2ccccc2)cc1	34	9	4	0	5	42
Cc1cccc(S(=O)(=O)N2C[C@@H](O)COC[C@@H]3O[C@@H](CC(=O)Nc4ccc(-c5ccccc5)cc4)CC[C@H]32)c1	4	1	4	-19	24	84*
Cn1nc(C(=O)N2CCCCC2)c2c1-c1ccccc1S(=O)(=O)C2	-10	4	48*	-3	2	-6
Cc1cccc(S(=O)(=O)N2C[C@H](O)COC[C@H]3O[C@H](CC(=O)Nc4ccc(-c5ccccc5)cc4)CC[C@@H]32)c1	17	2	-13	-2	17	34
COC(=O)c1c(CC[C@@H](CO)NC(=O)N[C@@H](Cc2ccccc2)Cn2cc(-c3ccccc3)nn2)oc(C(=O)N2CCOCC2)c1C(=O)OC	0	-5	8	/	/	10
O=C(COC(=O)c1cccs1)c1ccc2c(c1)OCCO2	-27	-2	9	-21	82*	/
CC(C)CC#Cc1ccc([C@@H]2[C@@H](CO)N3C(=O)CN(C(=O)CN4CCOCC4)C[C@@H]23)cc1	-10	17*	-5	2	23	/
C=CCn1cccc(C(=O)Nc2ccc(C)cc2)c1=O	-104	1	/	-6	-63	-98
CCCSc1nc2c(cnn2-c2ccccc2)c(=O)n1N	-56	3	8	-19*	-34	-37
SMILES	EWS-Fli block	SIRT5 inh	PGC1a acetyl inh	rRNA inh HTS	LGR2 antag	PAX8 reporter
C[C@H](CO)N1C[C@H](C)[C@@H](CN(C)Cc2ccccc2C(F)(F)F)OCc2ccccc2-c2ccccc2C1=O	20	30*	-2	/	/	45
COCC(=O)Nc1ccc2c(c1)OC[C@@H](C)N(Cc1cc(F)ccc1F)C[C@H](C)[C@@H](OC)CN(C)C2=O	-1	3	3	-8	7	6
CCOc1cc(C(=S)N2CCCC2)ccc1O	-3	-1	-6	14	-16	10
C=CCNC(=S)N/N=C(\C)c1ccccn1	/	/	/	/	/	95*
Cc1ccc(C(C)C)c(OCCCCN2CCNCC2)c1	22	18*	-19	4	-5	-11
CCN(CC)C(=O)CSc1nc2c(sc(=S)n2-c2ccc(C)cc2C)c(=O)[nH]1	7	1	3	-27*	1	7
C[C@H](CO)N1C[C@H](C)[C@@H](CN(C)Cc2ccccc2)OCCCC[C@H](C)Oc2ccc(NS(=O)(=O)c3ccc(F)cc3)cc2C1=O	3	2	4	0	3	-18
CS(=O)(=O)c1ccc2nc(NC(=O)CN3C(=O)C4CC=CCC4C3=O)sc2c1 (centres undefined)	2	2	-4	6	6	-1
COc1ccc(S(=O)(=O)N(C)C[C@@H]2OCCCC[C@H](C)Oc3ccc(N(C)C)cc3C(=O)N([C@H](C)CO)C[C@@H]2C)cc1	1	3	13	-6	-16	46
COc1ccc(C(=O)C2CCN(C(=S)Nc3ccc(F)cc3)CC2)cc1	-2	-2	-7	-32	19	13
COc1ccc(C(NC(=O)C2CCN(Cc3ccc(Oc4ccccc4)cc3)CC2)c2ccccc2C)cn1 (centres undefined)	30	-2	/	-22	-5	63*
CCCNC(=O)c1cc2c(c(-c3cccc(-c4cccc(OC)c4)c3)n1)[C@H](CCO)N([S@@](=O)C(C)(C)C)C2	23	18*	-5	-3	18	38
O=C(C[C@@H]1CC[C@H](NC(=O)CC2CC2)[C@H](CO)O1)NCc1ccccc1	15	-1	-1	1	3	/
COc1ccc(C#Cc2ccc3c(c2)[C@]2(C(=O)N3)[C@H](c3ccc(OCCO)cc3)N3[C@H](c4ccccc4)[C@H](c4ccccc4)OC(=O)[C@H]3[C@@H]2C(=O)N2CCCCCCC2)cc1	-9	1	3	/	/	-10
CO[C@@H]1CN(C)C(=O)c2ccc(NC(=O)C3CC3)cc2OC[C@H](C)N(C(=O)C2CCOCC2)C[C@@H]1C	-1	4	/	3	-4	11
C[C@@H]1CC=CC[C@@H](c2cccc(Cl)c2)NC(=O)[C@@H](C)N(C)C(=O)c2ccccc2O1 (mixture of isomers)	/	/	/	-56	/	/
Cc1cccc(/C=C2/Sc3ccc(C(=O)NCCCN4CCOCC4)cc3NC2=O)c1	16	-5	-4	1	3	12
CN(CC(=O)Nc1ccc(Cl)c(C(F)(F)F)c1)C(=O)c1cc(=O)c2ccccc2o1	1	22*	2	3	6	11
O=C(NNC(=O)c1ccc(Cl)cc1Cl)c1cnccn1	4	-3	/	-35*	8	-32
